Laboratory results from PubChem BioAssay (EPA / NIEHS).
Calls of active or inactive are those of the source. Rule for the calls: active = hit-call score of the fitted dose curve at least 0.9, where 1 is the maximum; inactive = score below 0.9.

Tests used:
Details in all cases: mRNA level, 48 h; actives raise or lower the signal
[1] = read-out: matrix metalloproteinase-10 (MMP10), MMP10 (gene 4319); test: LTEA_HepaRG_MMP10: Life Technologies and Expression Analysis (LTEA) Assay for matrix metalloproteinase-10 (MMP10) using HepaRG (AID 2283517)
Summary of the method: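 Differentiated HepaRG cells in serum-free induction medium exposed 48 h in duplicate to 8-point half-log series up to 100 uM in 0.5% DMSO. mRNA quantified by qRT-PCR, normalised to ACTB, GAPDH, POLR2A; bidirectional fit versus DMSO.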

MYC, MYC (gene 4609) = test: LTEA_HepaRG_MYC: Life Technologies and Expression Analysis (LTEA) Assay for MYC using HepaRG (AID 2283518)
Summary of the method: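 MYC transcript changes, up or down relative to 0.5% DMSO, from TaqMan qRT-PCR normalized to three housekeeping genes. Human HepaRG cultures received chemicals for 48 h at eight half-log concentrations up to 100 uM, in duplicate.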

[2] = read-out: matrix metalloproteinase-3 (MMP3), MMP3 (gene 4314); test: LTEA_HepaRG_MMP3: Life Technologies and Expression Analysis (LTEA) Assay for matrix metalloproteinase-3 (MMP3) using HepaRG (AID 2283519)
Summary of the method: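 HepaRG cells (~100,000/well) in serum-free induction medium were dosed in duplicate for 48 h with an 8-point half-log series from 100 uM, 0.5% DMSO. MMP3 mRNA was quantified by Fluidigm TaqMan qRT-PCR, normalized to three housekeeping genes.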

[3] = read-out: Paternally Expressed 10 (PEG10), PEG10 (gene 23089); test: LTEA_HepaRG_PEG10: Life Technologies and Expression Analysis (LTEA) Assay for Paternally Expressed 10 (PEG10) using HepaRG (AID 2283520)
Summary of the method: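 Differentiated HepaRG cells, plated 48 h then switched to serum-free induction medium, were exposed in duplicate for 48 h to eight half-log concentrations topping at 100 uM in 0.5% DMSO. PEG10 mRNA was quantified by TaqMan qRT-PCR, normalised to ACTB, GAPDH and POLR2A.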

[4] = read-out: Nuclear factor NF-kappa-B p105 subunit (Homo sapiens) (UniProt P19838); test: LTEA_HepaRG_NFKB1: Life Technologies and Expression Analysis (LTEA) Assay for Nuclear Factor Kappa B Subunit 1 (NFKB1) using HepaRG (AID 2283521)
Summary of the method: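 NFKB1 transcript was measured by TaqMan qRT-PCR on Fluidigm arrays, normalised to three housekeeping genes and fitted in both directions against 0.5% DMSO. HepaRG cells were dosed in duplicate for 48 h in serum-free induction medium, eight half-log steps from 100 uM.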

[5] = read-out: Protein phosphatase 2A (PPP2R4), PTPA (gene 5524); test: LTEA_HepaRG_PPP2R4: Life Technologies and Expression Analysis (LTEA) Assay for Protein phosphatase 2A (PPP2R4) using HepaRG (AID 2283522)
Summary of the method: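 Differentiated HepaRG cells in serum-free induction medium were exposed in duplicate for 48 h to eight concentrations, top 100 uM with half-log dilutions, in 0.5% DMSO. PPP2R4 mRNA was quantified by TaqMan qRT-PCR, normalized to ACTB, GAPDH and POLR2A.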

[6] = read-out: Phosphatase and tensin (PTEN), PTEN (gene 5728); test: LTEA_HepaRG_PTEN: Life Technologies and Expression Analysis (LTEA) Assay for Phosphatase and tensin (PTEN) using HepaRG (AID 2283523)
Summary of the method: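 HepaRG cells, 48 h after plating, exposed in duplicate for 48 h in serum-free induction medium to 8 half-log concentrations up to 100 uM (0.5% DMSO). PTEN mRNA by qRT-PCR, normalized to ACTB, GAPDH, POLR2A; bidirectional fit versus DMSO.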

[7] = read-out: solute carrier (SLC22A1), SLC22A1 (gene 6580); test: LTEA_HepaRG_SLC22A1: Life Technologies and Expression Analysis (LTEA) Assay for solute carrier (SLC22A1) using HepaRG (AID 2283524)
Summary of the method: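 Differentiated human HepaRG cells in serum-free induction medium, exposed 48 h in duplicate to 8-point half-log series from 100 µM top in 0.5% DMSO. SLC22A1 mRNA by TaqMan qRT-PCR normalized to ACTB, GAPDH, POLR2A; bidirectional fit versus DMSO.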

[8] = read-out: Pyruvate Dehydrogenase Kinase 4 (PDK4), PDK4 (gene 5166); test: LTEA_HepaRG_PDK4: Life Technologies and Expression Analysis (LTEA) Assay for Pyruvate Dehydrogenase Kinase 4 (PDK4) using HepaRG (AID 2283525)
Summary of the method: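 HepaRG cells plated 48 h, then switched to serum-free induction medium and exposed in duplicate for 48 h to 8 half-log concentrations from 100 uM in 0.5% DMSO. PDK4 mRNA measured by qRT-PCR, normalized to ACTB, GAPDH and POLR2A; bidirectional fit versus DMSO.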

[9] = read-out: NAD(P)H dehydrogenase [quinone] 1 (NQO1), NQO1 (gene 1728); test: LTEA_HepaRG_NQO1: Life Technologies and Expression Analysis (LTEA) Assay for NAD(P)H dehydrogenase [quinone] 1 (NQO1) using HepaRG (AID 2283526)
Summary of the method: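 Differentiated HepaRG cells, plated 48 h and then switched to serum-free induction medium, were exposed in duplicate for 48 h to 8-point half-log concentrations up to 100 uM in 0.5% DMSO. mRNA measured by qRT-PCR, normalized to ACTB, GAPDH, POLR2A; bidirectional fit versus DMSO.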

[10] = read-out: Nuclear factor erythroid 2-related factor 2 (Homo sapiens) (UniProt Q16236); test: LTEA_HepaRG_NFE2L2: Life Technologies and Expression Analysis (LTEA) Assay for Nuclear factor erythroid 2-related factor 2 (NFE2L2) Transcription Factor using HepaRG (AID 2283527)
Summary of the method: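 Differentiated human HepaRG cells, serum-free induction medium, exposed 48 h in duplicate to eight half-log concentrations up to 100 uM in 0.5% DMSO. NFE2L2 mRNA by Fluidigm TaqMan qRT-PCR, normalised to ACTB, GAPDH, POLR2A; bidirectional change versus DMSO.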

[11] = read-out: succinate dehydrogenase complex iron sulfur subunit B (SDHB), SDHB (gene 6390); test: LTEA_HepaRG_SDHB: Life Technologies and Expression Analysis (LTEA) Assay for succinate dehydrogenase complex iron sulfur subunit B (SDHB) using HepaRG (AID 2283528)
Summary of the method: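 SDHB transcript level read by TaqMan qRT-PCR, housekeeping-normalised (ACTB, GAPDH, POLR2A), after 48 h chemical treatment of plated HepaRG cells; eight concentrations top 100 uM, half-log steps, 0.5% DMSO, duplicates; fitted both directions against DMSO.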

[12] = read-out: Signal transducer and activator of transcription 3 (Homo sapiens) (UniProt P40763); test: LTEA_HepaRG_STAT3: Life Technologies and Expression Analysis (LTEA) Assay for Signal transducer and activator of transcription (STAT3) using HepaRG (AID 2283529)
Summary of the method: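 Differentiated HepaRG cells, serum-free induction medium, dosed 48 h in duplicate, 8 half-log concentrations from 100 uM in 0.5% DMSO. STAT3 mRNA by qRT-PCR, normalised to ACTB, GAPDH, POLR2A; bidirectional fit versus DMSO.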

[13] = read-out: solute carrier (SLCO1B1), SLCO1B1 (gene 10599); test: LTEA_HepaRG_SLCO1B1: Life Technologies and Expression Analysis (LTEA) Assay for solute carrier (SLCO1B1) using HepaRG (AID 2283530)
Summary of the method: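 SLCO1B1 transcript levels were quantified by TaqMan qRT-PCR using three housekeeping genes for normalization. This followed 48 h chemical exposure (100 uM top, half-log, 8 points, 0.5% DMSO) of HepaRG liver cells, with gain or loss fitted relative to DMSO.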

[14] = read-out: sulfotransferase 2A1 (SULT2A1), SULT2A1 (gene 6822); test: LTEA_HepaRG_SULT2A1: Life Technologies and Expression Analysis (LTEA) Assay for sulfotransferase 2A1 (SULT2A1) using HepaRG (AID 2283531)
Summary of the method: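 Expression change of SULT2A1, by qRT-PCR with three housekeeping-gene normalization, was scored bidirectionally versus DMSO. Cells: differentiated HepaRG, dosed in duplicate for 48 h across 8 points, highest 100 µM, half-log dilution, 0.5% DMSO.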

[15] = read-out: Transforming Growth Factor (TGFA), TGFA (gene 7039); test: LTEA_HepaRG_TGFA: Life Technologies and Expression Analysis (LTEA) Assay for Transforming Growth Factor (TGFA) using HepaRG (AID 2283532)
Summary of the method: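 Differentiated HepaRG cells exposed 48 hours in serum-free induction medium, 0.5% DMSO vehicle, 8-point half-log series from 100 uM, in duplicate. TGFA mRNA by TaqMan qRT-PCR, normalised to ACTB, GAPDH, POLR2A; bidirectional fit versus DMSO.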

[16] = read-out: Transforming Growth Factor (TGFB1), TGFB1 (gene 7040); test: LTEA_HepaRG_TGFB1: Life Technologies and Expression Analysis (LTEA) Assay for Transforming Growth Factor (TGFB1) Transporter using HepaRG (AID 2283533)
Summary of the method: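 TGFB1 transcript measured by qRT-PCR with normalisation to three housekeeping genes (ACTB, GAPDH, POLR2A); human HepaRG line treated in duplicate for 48 hr with an 8-point series topping at 100 uM, 0.5% DMSO vehicle, bidirectionally fitted.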

TIMP1, TIMP1 (gene 7076) = test: LTEA_HepaRG_TIMP1: Life Technologies and Expression Analysis (LTEA) Assay for TIMP1 using HepaRG (AID 2283534)
Summary of the method: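 Bidirectional change in TIMP1 transcript versus 0.5% DMSO, measured by TaqMan qRT-PCR with three housekeeping genes for normalization. HepaRG human liver cells dosed 48 h in duplicate, top concentration 100 uM with half-log dilutions.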

[17] = read-out: Tumor necrosis factor receptor 1 (TNFRSF1A), TNFRSF1A (gene 7132); test: LTEA_HepaRG_TNFRSF1A: Life Technologies and Expression Analysis (LTEA) Assay for Tumor necrosis factor receptor 1 (TNFRSF1A) using HepaRG (AID 2283535)
Summary of the method: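 mRNA measured by qRT-PCR (TaqMan, Fluidigm arrays) against ACTB/GAPDH/POLR2A housekeepers after 48 h chemical exposure of HepaRG cells. Top concentration 100 uM, half-log 8-point series, duplicates; vehicle 0.5% DMSO, both fit directions.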

[18] = read-out: Thyroid Hormone Responsive (THRSP), THRSP (gene 7069); test: LTEA_HepaRG_THRSP: Life Technologies and Expression Analysis (LTEA) Assay for Thyroid Hormone Responsive (THRSP) using HepaRG (AID 2283536)
Summary of the method: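 Differentiated HepaRG cells treated 48 h in serum-free induction medium with 8 half-log concentrations up to 100 uM (0.5% DMSO), duplicates. THRSP mRNA by TaqMan qRT-PCR normalised to ACTB, GAPDH, POLR2A; bidirectional fit versus DMSO.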

Measured: AC50

Sequence of Nuclear factor NF-kappa-B p105 subunit (Homo sapiens) (P19838 whole entry, looked up): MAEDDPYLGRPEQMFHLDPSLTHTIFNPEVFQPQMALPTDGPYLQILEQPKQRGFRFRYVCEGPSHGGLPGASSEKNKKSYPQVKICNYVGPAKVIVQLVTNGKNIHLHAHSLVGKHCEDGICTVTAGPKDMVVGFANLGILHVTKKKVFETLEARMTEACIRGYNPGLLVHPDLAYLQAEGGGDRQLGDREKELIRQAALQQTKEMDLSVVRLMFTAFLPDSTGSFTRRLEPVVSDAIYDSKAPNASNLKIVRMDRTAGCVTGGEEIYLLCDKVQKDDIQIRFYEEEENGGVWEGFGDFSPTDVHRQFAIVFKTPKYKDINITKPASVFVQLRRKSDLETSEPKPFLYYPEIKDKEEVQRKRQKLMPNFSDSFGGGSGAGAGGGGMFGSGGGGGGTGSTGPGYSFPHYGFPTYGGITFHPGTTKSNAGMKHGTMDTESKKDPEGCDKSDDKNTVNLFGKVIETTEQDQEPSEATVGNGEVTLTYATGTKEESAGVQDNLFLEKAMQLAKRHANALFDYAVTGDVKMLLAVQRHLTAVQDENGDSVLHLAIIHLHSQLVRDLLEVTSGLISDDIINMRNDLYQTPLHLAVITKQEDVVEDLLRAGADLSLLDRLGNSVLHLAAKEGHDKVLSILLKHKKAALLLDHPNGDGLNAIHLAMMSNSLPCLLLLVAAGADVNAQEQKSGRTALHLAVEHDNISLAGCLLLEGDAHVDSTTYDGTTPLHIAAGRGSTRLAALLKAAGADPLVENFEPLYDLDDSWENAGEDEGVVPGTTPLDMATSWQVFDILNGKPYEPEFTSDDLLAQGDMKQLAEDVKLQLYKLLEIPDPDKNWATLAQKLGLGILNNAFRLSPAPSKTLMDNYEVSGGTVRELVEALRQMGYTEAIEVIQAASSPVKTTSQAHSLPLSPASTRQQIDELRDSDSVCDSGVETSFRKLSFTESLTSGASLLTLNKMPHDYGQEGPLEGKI
Sequence of Signal transducer and activator of transcription 3 (Homo sapiens) (P40763 whole entry, looked up): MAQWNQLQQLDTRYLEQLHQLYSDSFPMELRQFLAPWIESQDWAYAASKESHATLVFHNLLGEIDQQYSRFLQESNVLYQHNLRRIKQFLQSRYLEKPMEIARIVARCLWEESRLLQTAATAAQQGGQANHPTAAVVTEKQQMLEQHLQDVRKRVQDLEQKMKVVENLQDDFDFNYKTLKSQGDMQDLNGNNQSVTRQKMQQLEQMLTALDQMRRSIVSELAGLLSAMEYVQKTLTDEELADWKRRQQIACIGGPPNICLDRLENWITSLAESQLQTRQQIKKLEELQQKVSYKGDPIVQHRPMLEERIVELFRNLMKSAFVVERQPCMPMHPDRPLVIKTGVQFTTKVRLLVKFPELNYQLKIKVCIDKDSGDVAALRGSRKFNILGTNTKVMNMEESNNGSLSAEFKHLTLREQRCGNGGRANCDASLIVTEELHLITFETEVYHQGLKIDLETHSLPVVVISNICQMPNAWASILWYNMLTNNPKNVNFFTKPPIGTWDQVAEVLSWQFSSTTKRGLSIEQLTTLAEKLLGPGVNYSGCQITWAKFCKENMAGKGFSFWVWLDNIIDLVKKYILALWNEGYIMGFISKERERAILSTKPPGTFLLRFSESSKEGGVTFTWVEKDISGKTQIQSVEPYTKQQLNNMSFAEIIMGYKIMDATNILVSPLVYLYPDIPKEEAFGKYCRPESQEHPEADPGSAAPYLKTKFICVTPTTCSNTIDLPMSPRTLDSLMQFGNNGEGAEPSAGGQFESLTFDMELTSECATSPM
Sequence of Nuclear factor erythroid 2-related factor 2 (Homo sapiens) (Q16236 whole entry, looked up): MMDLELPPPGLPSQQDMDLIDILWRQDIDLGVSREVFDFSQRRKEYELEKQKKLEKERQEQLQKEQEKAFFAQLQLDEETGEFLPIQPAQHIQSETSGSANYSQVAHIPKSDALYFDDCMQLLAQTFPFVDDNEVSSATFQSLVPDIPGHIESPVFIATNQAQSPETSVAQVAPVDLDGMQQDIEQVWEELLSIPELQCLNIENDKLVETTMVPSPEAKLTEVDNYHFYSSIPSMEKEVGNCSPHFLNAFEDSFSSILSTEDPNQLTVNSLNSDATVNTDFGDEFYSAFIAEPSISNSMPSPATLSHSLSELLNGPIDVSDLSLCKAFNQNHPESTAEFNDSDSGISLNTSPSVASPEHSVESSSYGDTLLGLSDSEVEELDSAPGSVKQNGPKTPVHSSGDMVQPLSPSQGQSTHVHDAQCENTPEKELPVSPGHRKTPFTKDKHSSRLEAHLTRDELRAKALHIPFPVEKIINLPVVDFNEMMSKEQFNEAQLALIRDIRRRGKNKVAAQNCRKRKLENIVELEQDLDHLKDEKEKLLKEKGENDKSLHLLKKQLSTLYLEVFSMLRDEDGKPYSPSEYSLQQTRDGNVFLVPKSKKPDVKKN

CCC(=O)O[C@H]1CC[C@H]2[C@@H]3CCC4=CC(=O)CC[C@]4(C)[C@H]3CC[C@]12C
active: [2] 50 µM | [3] 13.3 µM | [13] 12.6 µM
inactive: all other assays above

Cc1cccc([N+](=O)[O-])c1
not listed: MYC, MYC (gene 4609) | [11]
inactive: all other assays above

Cc1ccccc1CO[C@@H]1C[C@@]2(C(C)C)CC[C@]1(C)O2
active: [8] 50 µM | [18] 71.7 µM
not listed: [1] | [11]
inactive: all other assays above

CCSC(=O)N(CC)C1CCCCC1
not listed: [16]
inactive: all other assays above

CCOCCOC(C)=O
not listed: [4]
inactive: all other assays above

CCC(C)c1cc([N+](=O)[O-])cc([N+](=O)[O-])c1O (stereo not given)
inactive: [4] | [8] | [10] | [16]
active: [1] 3.93 µM | MYC, MYC (gene 4609) 9.27 µM | [2] 2.23 µM | [3] 1.26 µM | [5] 1.25 µM | [6] 5.41 µM | [7] 1.74 µM | [9] 3.47 µM | [12] 0.631 µM | [13] 2.32 µM | [14] 3.13 µM | [15] 4.14 µM | TIMP1, TIMP1 (gene 7076) 2.51 µM | [17] 4.74 µM | [18] 1.98 µM

CC#Cc1cc(C)nc(Nc2ccccc2)n1
active: [3] 13.1 µM | [7] 26.4 µM | [8] 19.2 µM | [10] 30.2 µM | [12] 6.11 µM | [13] 29.2 µM | [14] 5.75 µM | [18] 6.1 µM
not listed: MYC, MYC (gene 4609) | [2] | [11]
inactive: all other assays above

CN(C)CCO
inactive: all assays above

ClC1=C(Cl)[C@]2(Cl)[C@@H]3[C@H]4C[C@H]([C@@H]5O[C@H]45)[C@@H]3[C@@]1(Cl)C2(Cl)Cl
active: [7] 31.7 µM | [13] 13.8 µM | [18] 93 µM
not listed: MYC, MYC (gene 4609) | [11]
inactive: all other assays above

c1cc2ccc3cccc4ccc(c1)c2c34
not listed: MYC, MYC (gene 4609) | [11]
inactive: all other assays above

C[C@]12CCC(=O)C=C1CC[C@@H]1[C@@H]2CC[C@]2(C)C(=O)CC[C@@H]12
active: [2] 8.39 µM | [3] 6.54 µM | [14] 15.2 µM | [15] 50 µM | [18] 1.39 µM
not listed: [4] | [11]
inactive: all other assays above

O=C(NC(=O)c1c(F)cccc1F)Nc1cc(Cl)c(OC(F)(F)C(F)F)c(Cl)c1
active: [12] 9.92 µM | [18] 9.92 µM
not listed: [1] | [11]
inactive: all other assays above

O=S(=O)(O)C(F)(F)C(F)(F)C(F)(F)C(F)(F)C(F)(F)C(F)(F)F
active: [6] 10.3 µM | [8] 35.2 µM | [10] 0.979 µM
not listed: MYC, MYC (gene 4609) | [11]
inactive: all other assays above
